PubChem BioAssay (Tox21)
Results filed as inconclusive are left out. Active and inactive are the calls of the source. Unless noted, calls come from the whole dose curve; as a rule, active = well fitted curve in the direction sought with a large enough effect in the repeat runs; inconclusive = weak or mixed curves; inactive = no such curve, though single readings can be large; an effect the other way counts as inactive or inconclusive.

Tests used:
[1] = target: Peroxisome proliferator-activated receptor delta (Homo sapiens) (UniProt Q03181); experiment: qHTS assay to identify small molecule agonists of the peroxisome proliferator-activated receptor delta (PPARd) signaling pathway (AID 743212; calls by dose curve)
Peroxisome proliferator-activated receptor delta (Homo sapiens), sequence (Q03181 whole entry, looked up): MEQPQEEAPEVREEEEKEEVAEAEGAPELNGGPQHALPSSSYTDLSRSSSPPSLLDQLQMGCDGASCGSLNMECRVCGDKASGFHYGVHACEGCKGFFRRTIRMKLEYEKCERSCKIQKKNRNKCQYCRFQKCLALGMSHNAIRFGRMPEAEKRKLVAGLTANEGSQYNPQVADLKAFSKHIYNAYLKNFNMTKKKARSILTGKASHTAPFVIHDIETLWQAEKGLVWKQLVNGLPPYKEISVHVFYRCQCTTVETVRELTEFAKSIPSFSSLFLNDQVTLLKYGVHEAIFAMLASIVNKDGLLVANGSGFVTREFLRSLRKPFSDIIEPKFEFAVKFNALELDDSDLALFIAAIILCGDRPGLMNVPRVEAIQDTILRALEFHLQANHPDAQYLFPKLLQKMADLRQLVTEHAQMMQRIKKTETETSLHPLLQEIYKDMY
Procedure, shortened: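 Quantitative high-throughput agonist screen in a HEK293H beta-lactamase reporter line under UAS control. Compounds in DMSO, at 37 C. Fluorescence read after 2 h with FRET substrate at room temperature.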

[2] = qHTS assay to identify small molecule antagonists of the peroxisome proliferator-activated receptor delta (PPARd) signaling pathway - cell viability counter screen (AID 743213); note: nearly all actives have a fitted effect of over 50% in size
Procedure, shortened: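 In this counter screen, HEK293H cells carrying a UAS-beta-lactamase reporter are co-treated with test compounds and 300 nM L165041 (final) for 17 h at 37 C; cell viability is quantified by CellTiter-Glo luminescence.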

[3] = target: Peroxisome proliferator-activated receptor delta (Homo sapiens) (UniProt Q03181); experiment: qHTS assay to identify small molecule antagonists of the peroxisome proliferator-activated receptor delta (PPARd) signaling pathway (AID 743215; active = well fitted inhibition curve with a large enough effect in the signal ratio in the repeat runs, not every such curve was filed as active; the % refers to the signal ratio;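 note: cells stimulated with agonist L165041 at 300 nM final during compound exposure; series mostly up to about 62 µM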)
Procedure, shortened: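 With L165041 present at 300 nM final, compounds were incubated 17 h at 37 C on PPARd UAS-bla HEK293H cells. A FRET-based beta-lactamase substrate was then applied for 2 h at room temperature and fluorescence intensity recorded.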

[4] = qHTS assay to identify small molecule antagonists of the farnesoid-X-receptor (FXR) signaling pathway - cell viability counter screen (AID 743221; active = well fitted cell-killing curve with a large enough effect in the repeat runs, not every such curve was filed as active; note: nearly all actives have a fitted effect of over 50% in size)
Procedure, shortened: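 In GeneBLAzer FXR-UAS-bla HEK 293T cells stimulated with 50 uM chenodeoxycholic acid (final), compounds acted for 16 h at 37 C. Viability was assessed afterwards by CellTiter-Glo luminescence.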

[5] = target: Vitamin D3 receptor (Homo sapiens) (UniProt P11473); experiment: qHTS assay to identify small molecule agonists of the vitamin D receptor (VDR) signaling pathway (AID 743222; calls by dose curve)
Vitamin D3 receptor (Homo sapiens), sequence (P11473 whole entry, looked up): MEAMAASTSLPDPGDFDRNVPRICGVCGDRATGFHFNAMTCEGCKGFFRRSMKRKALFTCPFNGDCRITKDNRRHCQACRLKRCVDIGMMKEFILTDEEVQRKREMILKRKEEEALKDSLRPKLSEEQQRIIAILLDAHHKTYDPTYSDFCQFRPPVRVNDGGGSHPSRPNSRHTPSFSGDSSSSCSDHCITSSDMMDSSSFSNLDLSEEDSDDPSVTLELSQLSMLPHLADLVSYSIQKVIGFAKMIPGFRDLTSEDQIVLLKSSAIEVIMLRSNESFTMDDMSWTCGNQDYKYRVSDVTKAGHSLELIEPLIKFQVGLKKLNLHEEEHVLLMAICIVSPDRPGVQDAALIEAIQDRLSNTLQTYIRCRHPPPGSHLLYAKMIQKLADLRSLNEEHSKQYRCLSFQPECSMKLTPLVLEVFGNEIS
Procedure, shortened: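 VDR-bla cells were seeded, left 4 h, treated with compounds in DMSO for 16 h, incubated 2 h at RT with B/G FRET substrate, and read for fluorescence.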

[6] = target: Vitamin D3 receptor (Homo sapiens) (UniProt P11473); experiment: qHTS assay to identify small molecule antagonists of the vitamin D receptor (VDR) signaling pathway (AID 743223; active = well fitted inhibition curve with a large enough effect in the signal ratio in the repeat runs, not every such curve was filed as active; the % refers to the signal ratio)
Procedure, shortened: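 Agonist 1alpha,25-dihydroxyvitamin D3 (3 nM in well) was added with each compound to VDR-bla cells preincubated 4 h. Cells stood 16 h at 37C, then FRET substrate 2 h at room temperature; fluorescence intensity recorded.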

[7] = qHTS assay to identify small molecule agonists of the vitamin D receptor (VDR) signaling pathway - cell viability counter screen (AID 743224); note: series mostly up to about 63 µM; nearly all actives have a fitted effect of over 50% in size
Procedure, shortened: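 Here cell health was gauged by luminescent ATP detection (CellTiter-Glo, 30 min RT) in VDR-bla cells that had been incubated with test compounds for 16 h at 37C and 5% CO2.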

[8] = qHTS assay to identify small molecule agonists of the farnesoid-X-receptor (FXR) signaling pathway - cell viability counter screen (AID 743218); note: nearly all actives have a fitted effect of over 45% in size
Procedure, shortened: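 After 16 h at 37 C with test compounds, FXR-bla HEK 293T cells were given LiveBLAzer B/G substrate for 2 h at RT and then CellTiter-Glo; luminescence was taken after 30 min.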

[9] = target: Bile acid receptor (Homo sapiens) (UniProt Q96RI1); experiment: qHTS assay to identify small molecule antagonists of the farnesoid-X-receptor (FXR) signaling pathway (AID 743217; active = well fitted inhibition curve with a large enough effect in the signal ratio in the repeat runs, not every such curve was filed as active; the % refers to the signal ratio)
Bile acid receptor (Homo sapiens), sequence (Q96RI1 whole entry, looked up): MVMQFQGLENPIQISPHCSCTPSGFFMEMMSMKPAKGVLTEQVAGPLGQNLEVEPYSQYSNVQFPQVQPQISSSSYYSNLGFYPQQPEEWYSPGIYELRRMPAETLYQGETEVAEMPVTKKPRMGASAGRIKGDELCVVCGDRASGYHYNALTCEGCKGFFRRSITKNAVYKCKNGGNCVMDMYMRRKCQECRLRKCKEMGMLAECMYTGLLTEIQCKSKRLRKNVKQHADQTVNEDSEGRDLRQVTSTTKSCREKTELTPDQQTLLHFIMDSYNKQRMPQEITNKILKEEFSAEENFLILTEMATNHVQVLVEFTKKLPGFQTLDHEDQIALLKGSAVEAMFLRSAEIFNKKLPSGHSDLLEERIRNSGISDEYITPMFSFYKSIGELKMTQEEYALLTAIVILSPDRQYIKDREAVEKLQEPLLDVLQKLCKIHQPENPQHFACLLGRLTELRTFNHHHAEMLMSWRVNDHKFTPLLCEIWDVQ
Procedure, shortened: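 In this cell-based antagonist screen, inhibition of CDCA-driven (50 uM final) UAS-beta-lactamase expression in HEK 293T cells was measured by FRET fluorescence following 16 h compound exposure at 37 °C.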

[10] = target: Bile acid receptor (Homo sapiens) (UniProt Q96RI1); experiment: qHTS assay to identify small molecule agonists of the farnesoid-X-receptor (FXR) signaling pathway (AID 743220; active = well fitted activation curve with a large enough effect in the signal ratio in the repeat runs, not every such curve was filed as active; the % refers to the signal ratio)
Procedure, shortened: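 Beta-lactamase reporter under UAS control in GeneBLAzer FXR HEK 293T cells (5000/well) measured with LiveBLAzer FRET substrate after 2 h at room temperature. Compound exposure lasted 16 h at 37C.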

Measured: Potency

CC(=O)C(=O)CC(C)C
not listed: [8] | [9] | [10]
inactive: all other assays above

COc1ccc(-n2nc(C(F)F)cc2-c2ccc(S(C)=O)cc2)cc1 (stereo unspecified)
inactive: [1] | [2] | [8] | [4]

CCCCOCCOC(=O)c1cccnc1
inactive: [1] | [2] | [3] | [4] | [7]

CCN(Cc1cccc(S(=O)(=O)O)c1)c1ccc(C(=C2C=CC(=[N+](CC)Cc3cccc(S(=O)(=O)O)c3)C=C2)c2ccc(O)cc2S(=O)(=O)[O-])cc1
inactive: [1] | [3] | [9] | [10] | [5] | [6]

Nc1c(Cl)cc(Cl)cc1[N+](=O)[O-]
inactive: [1] | [2] | [8] | [4] | [5] | [7]

Cc1ccc(S(=O)(=O)NC(=O)NC2CCCCC2)cc1
inactive: [1] | [2] | [3] | [4] | [7]

COc1ccc(-c2cc(C(F)F)nn2-c2ccc(S(N)(=O)=O)cc2)cc1F
inactive: [1] | [2] | [10] | [4] | [5] | [6]

COc1cc(C(C)=O)ccc1OCCCN1CCC(c2noc3cc(F)ccc23)CC1
inactive: [1] | [2] | [4] | [6] | [7]

CN1C(CSCC(F)(F)F)Nc2cc(Cl)c(S(N)(=O)=O)cc2S1(=O)=O (stereo unspecified)
not listed: [3] | [9] | [10]
inactive: all other assays above

COc1cc(OC)c2ccc(=O)oc2c1
inactive: [1] | [2] | [8] | [4] | [7]

C=CCOC(=O)COCCC(C)C
inactive: [1] | [2] | [3] | [4] | [7]

O=C(c1ccccc1)c1ccc(O)cc1
not listed: [2]
inactive: all other assays above

CCN(CC)C(=O)/C(C#N)=C/c1cc(O)c(O)c([N+](=O)[O-])c1
inactive: [1] | [2] | [8] | [4] | [7]

NC(=O)CCCCC(N)=O
not listed: [8] | [9] | [10]
inactive: all other assays above

c1ccc(CCCc2ccncc2)cc1
inactive: [1] | [2] | [8] | [4] | [7]

Nc1ccc(S(=O)(=O)NCc2ccccc2)cc1
inactive: [1] | [3] | [9] | [4] | [5] | [7]

O=C(O)c1ccc(O)cc1O
not listed: [3] | [10]
inactive: all other assays above

CCOCCC(=O)OCC
not listed: [8] | [9] | [10]
inactive: all other assays above

CCN(CC)CCOC(=O)C(c1ccccc1)c1ccccc1
not listed: [2] | [6]
inactive: all other assays above

CCCCCCCC(=O)OCCCCCC
inactive: [1] | [2] | [3] | [5] | [6]

[Cl][Nd]([Cl])[Cl]
inactive: [1] | [2] | [8] | [4] | [5] | [7]

Nc1ccc(F)cc1
inactive: [1] | [2] | [4] | [5] | [6]

COC(=O)C1=C(C)NC(C)=C(C(=O)OC(C)(C)CN(C)CCC(c2ccccc2)c2ccccc2)C1c1cccc([N+](=O)[O-])c1 (stereo unspecified)
inactive: [1] | [2] | [3] | [5] | [6]

c1ccc(CNc2ncnc3c2ncn3C2CCCCO2)cc1 (stereo unspecified)
inactive: [1] | [3] | [9] | [4] | [5] | [7]

CCN(CC)CC(=O)Nc1c(C)cccc1C(=O)OC
not listed: [8] | [9] | [10]
inactive: all other assays above

Cc1cn([C@H]2C[C@H](F)[C@@H](CO)O2)c(=O)[nH]c1=O
not listed: [8] | [9] | [10]
inactive: all other assays above

O=C(CCS)OCC(COC(=O)CCS)(COC(=O)CCS)COC(=O)CCS
not listed: [3] | [10]
inactive: all other assays above

CC1CCC(C(C)CS)CC1S (stereo unspecified)
inactive: [1] | [2] | [3] | [4] | [5] | [7]
